# Measurements published in publication PMC7862700, “An all-to-all approach to the identification of sequence-specific readers for epigenetic DNA modifications on cytosine”.
# Experiments:
# Experiment in all cases: DAPPL (digital affinity profiling via proximity ligation, sequencing); 10 mM Tris-HCl pH 7.5, 50 mM NaCl, 1 mM DTT, 4% glycerol, room temperature, 30 min; GST-TFs on glutathione beads, 16-mer random dsDNA library, 0.1% formaldehyde crosslink after washing; high values mean tight binding
# FLI1 = target: T1, FLI1 (Homo sapiens, UniProt Q01543 1-452); conditions: protein: recombinant; tags: N-terminal GST; dsDNA, one strand shown
# T1 sequence: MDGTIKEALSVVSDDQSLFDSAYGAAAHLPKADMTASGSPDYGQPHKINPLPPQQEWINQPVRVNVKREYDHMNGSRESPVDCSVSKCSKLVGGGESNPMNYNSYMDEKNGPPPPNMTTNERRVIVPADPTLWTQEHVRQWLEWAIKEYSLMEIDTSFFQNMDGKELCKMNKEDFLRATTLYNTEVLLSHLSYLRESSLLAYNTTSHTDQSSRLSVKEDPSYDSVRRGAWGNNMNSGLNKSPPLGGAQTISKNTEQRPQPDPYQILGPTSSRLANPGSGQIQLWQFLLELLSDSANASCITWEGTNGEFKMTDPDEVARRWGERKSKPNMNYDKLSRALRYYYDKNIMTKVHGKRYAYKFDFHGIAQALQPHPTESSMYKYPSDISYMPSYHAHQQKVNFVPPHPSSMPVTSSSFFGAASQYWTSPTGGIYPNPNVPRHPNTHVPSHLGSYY
# Method in brief: (§1)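 Human transcription factors were made in yeast as GST fusions, captured on glutathione beads and barcoded with DNA. With a tag-only sample included, the pool was incubated with 200 nmole of a random double-stranded 16-mer DNA library in Tris/NaCl/DTT/glycerol buffer at room temperature for 30 min, then crosslinked with 0.1% formaldehyde after washing, ligated by proximity, amplified and sequenced. For binding signal, each hexamer's read frequency for a factor is divided by its frequency for the tag-only sample.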
# ELK1 = target: T2, ELK1 (Homo sapiens, UniProt P19419 1-428); conditions: protein: recombinant; tags: N-terminal GST; dsDNA, one strand shown
# T2 sequence: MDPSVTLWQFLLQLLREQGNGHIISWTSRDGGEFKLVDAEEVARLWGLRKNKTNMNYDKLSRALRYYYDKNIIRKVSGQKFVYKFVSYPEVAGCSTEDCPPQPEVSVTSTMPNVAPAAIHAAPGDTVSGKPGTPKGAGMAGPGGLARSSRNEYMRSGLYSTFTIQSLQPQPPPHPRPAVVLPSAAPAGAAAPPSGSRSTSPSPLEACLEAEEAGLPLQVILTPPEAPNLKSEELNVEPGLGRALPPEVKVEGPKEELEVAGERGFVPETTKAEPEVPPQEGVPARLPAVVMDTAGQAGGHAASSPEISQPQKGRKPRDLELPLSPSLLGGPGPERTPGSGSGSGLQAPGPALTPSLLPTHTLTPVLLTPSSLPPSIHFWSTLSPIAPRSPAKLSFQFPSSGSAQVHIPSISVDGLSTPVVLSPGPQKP
# Method in brief: as §1
# GABPA = target: T3, GABPA (Homo sapiens, UniProt Q06546 1-454); conditions: protein: recombinant; tags: N-terminal GST; dsDNA, one strand shown
# T3 sequence: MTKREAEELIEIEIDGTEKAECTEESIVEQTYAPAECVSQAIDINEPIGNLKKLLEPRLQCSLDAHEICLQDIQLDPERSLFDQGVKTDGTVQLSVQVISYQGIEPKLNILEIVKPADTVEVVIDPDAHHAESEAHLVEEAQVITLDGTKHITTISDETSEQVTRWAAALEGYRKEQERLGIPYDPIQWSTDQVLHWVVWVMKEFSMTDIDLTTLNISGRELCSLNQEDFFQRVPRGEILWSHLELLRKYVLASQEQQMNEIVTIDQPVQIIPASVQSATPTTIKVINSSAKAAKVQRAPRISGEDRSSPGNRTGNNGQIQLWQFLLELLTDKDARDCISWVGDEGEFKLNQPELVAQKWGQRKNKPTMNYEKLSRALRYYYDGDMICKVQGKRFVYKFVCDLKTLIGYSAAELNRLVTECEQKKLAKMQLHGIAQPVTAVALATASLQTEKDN
# Method in brief: as §1
# ELF1 = ELF1 (Homo sapiens, UniProt P32519 1-619); conditions: protein: recombinant; tags: N-terminal GST; dsDNA, one strand shown
# Chain of ELF1 (P32519 whole entry): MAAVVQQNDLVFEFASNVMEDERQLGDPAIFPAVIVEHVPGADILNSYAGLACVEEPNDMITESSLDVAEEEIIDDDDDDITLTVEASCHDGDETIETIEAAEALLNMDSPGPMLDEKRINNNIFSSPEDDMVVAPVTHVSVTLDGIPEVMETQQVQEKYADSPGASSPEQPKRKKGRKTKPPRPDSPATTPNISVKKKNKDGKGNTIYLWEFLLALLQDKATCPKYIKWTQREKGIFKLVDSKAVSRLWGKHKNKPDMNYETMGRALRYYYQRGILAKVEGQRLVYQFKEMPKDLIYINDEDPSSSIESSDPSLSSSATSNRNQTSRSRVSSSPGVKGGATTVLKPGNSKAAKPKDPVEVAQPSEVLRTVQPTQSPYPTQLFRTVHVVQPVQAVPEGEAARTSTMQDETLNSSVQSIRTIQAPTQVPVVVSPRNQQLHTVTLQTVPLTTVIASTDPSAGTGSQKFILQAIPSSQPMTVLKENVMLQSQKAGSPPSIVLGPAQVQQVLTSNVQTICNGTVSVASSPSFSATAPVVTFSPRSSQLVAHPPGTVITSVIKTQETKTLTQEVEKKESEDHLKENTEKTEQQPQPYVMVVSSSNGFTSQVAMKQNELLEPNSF
# Method in brief: as §1
# EHF = target: T4, EHF (Homo sapiens, UniProt Q9NZC4 1-300); conditions: protein: recombinant; tags: N-terminal GST; dsDNA, one strand shown
# T4 sequence: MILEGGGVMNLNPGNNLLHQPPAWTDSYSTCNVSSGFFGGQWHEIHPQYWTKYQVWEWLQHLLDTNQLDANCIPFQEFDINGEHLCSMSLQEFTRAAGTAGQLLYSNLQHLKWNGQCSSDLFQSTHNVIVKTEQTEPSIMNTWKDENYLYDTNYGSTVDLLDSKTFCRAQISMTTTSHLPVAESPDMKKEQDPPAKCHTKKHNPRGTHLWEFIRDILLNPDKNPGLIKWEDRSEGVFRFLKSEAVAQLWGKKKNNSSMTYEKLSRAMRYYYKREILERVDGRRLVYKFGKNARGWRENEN
# Method in brief: as §1
# SPI1 = SPI1 (Homo sapiens, UniProt P17947 1-270); conditions: protein: recombinant; tags: N-terminal GST; dsDNA, one strand shown
# Method in brief: as §1
# SPIB = SPIB (Homo sapiens, UniProt Q01892 1-262); conditions: protein: recombinant; tags: N-terminal GST; dsDNA, one strand shown
# Chain of SPIB (Q01892 whole entry): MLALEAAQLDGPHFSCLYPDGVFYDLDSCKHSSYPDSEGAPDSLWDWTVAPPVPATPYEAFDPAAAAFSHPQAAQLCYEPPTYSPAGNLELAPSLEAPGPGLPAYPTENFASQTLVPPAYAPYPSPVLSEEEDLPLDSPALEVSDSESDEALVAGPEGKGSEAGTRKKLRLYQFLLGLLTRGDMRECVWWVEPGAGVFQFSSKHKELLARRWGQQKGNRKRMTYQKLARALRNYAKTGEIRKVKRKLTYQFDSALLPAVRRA
# Method in brief: as §1
# ELK3 = target: T5, ELK3 (Homo sapiens, UniProt P41970 1-407); conditions: protein: recombinant; tags: N-terminal GST; dsDNA, one strand shown
# T5 sequence: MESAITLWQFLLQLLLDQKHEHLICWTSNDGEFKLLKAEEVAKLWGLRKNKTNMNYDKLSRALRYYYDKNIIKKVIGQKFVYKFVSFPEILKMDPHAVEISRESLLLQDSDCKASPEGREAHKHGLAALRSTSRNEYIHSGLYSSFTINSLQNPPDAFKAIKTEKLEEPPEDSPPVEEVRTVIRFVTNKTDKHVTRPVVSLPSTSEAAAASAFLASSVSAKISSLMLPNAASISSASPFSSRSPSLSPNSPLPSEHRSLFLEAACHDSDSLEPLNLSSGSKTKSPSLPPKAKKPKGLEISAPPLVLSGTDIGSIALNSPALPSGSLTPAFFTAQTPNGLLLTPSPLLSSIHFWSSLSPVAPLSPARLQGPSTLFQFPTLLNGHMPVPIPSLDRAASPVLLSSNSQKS
# Method in brief: as §1
# FEV = target: T6, FEV (Homo sapiens, UniProt Q99581 1-238); conditions: protein: recombinant; tags: N-terminal GST; dsDNA, one strand shown
# T6 sequence: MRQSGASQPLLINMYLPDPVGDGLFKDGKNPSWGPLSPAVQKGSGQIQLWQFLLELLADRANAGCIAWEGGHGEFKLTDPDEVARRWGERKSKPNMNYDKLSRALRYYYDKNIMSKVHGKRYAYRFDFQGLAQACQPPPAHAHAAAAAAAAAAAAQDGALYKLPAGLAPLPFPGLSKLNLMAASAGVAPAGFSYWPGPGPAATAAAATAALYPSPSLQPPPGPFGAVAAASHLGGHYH
# Method in brief: as §1
# ETV5 = ETV5 (Homo sapiens, UniProt P41161 1-510); conditions: protein: recombinant; tags: N-terminal GST; dsDNA, one strand shown
# Chain of ETV5 (P41161 whole entry): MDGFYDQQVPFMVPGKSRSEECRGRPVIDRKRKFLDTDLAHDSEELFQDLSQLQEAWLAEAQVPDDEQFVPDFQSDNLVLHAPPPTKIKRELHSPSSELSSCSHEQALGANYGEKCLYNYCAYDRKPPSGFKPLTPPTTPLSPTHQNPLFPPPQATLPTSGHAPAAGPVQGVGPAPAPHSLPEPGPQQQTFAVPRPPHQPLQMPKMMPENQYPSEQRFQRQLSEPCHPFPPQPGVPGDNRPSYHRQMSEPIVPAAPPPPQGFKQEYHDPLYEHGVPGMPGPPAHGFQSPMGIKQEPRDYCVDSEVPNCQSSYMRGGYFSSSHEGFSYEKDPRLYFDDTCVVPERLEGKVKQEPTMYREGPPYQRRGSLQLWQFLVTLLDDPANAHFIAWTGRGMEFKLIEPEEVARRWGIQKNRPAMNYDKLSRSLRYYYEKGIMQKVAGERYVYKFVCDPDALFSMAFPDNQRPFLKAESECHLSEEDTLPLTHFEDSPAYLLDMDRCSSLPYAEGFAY
# Method in brief: as §1
# HSF1 = HSF1 (Homo sapiens, UniProt Q00613 1-529); conditions: protein: recombinant; tags: N-terminal GST; chain copies: 3; dsDNA, one strand shown
# Chain of HSF1 (Q00613 whole entry): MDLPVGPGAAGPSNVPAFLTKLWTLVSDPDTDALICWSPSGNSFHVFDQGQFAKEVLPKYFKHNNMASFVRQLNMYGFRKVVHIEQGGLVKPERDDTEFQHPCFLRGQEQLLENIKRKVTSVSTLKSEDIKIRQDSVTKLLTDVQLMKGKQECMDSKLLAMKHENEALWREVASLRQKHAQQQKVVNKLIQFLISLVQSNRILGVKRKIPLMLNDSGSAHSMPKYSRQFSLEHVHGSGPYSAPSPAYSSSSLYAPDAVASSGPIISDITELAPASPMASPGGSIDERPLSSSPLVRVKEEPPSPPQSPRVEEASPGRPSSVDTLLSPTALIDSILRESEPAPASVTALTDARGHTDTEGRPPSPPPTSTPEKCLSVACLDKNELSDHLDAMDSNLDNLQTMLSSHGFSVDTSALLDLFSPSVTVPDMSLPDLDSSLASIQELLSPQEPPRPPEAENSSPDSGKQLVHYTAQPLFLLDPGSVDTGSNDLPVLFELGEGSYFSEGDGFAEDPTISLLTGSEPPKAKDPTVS
# Method in brief: as §1
# SPIC = target: T7, SPIC (Homo sapiens, UniProt Q8N5J4 1-248); conditions: protein: recombinant; tags: N-terminal GST; dsDNA, one strand shown
# T7 sequence: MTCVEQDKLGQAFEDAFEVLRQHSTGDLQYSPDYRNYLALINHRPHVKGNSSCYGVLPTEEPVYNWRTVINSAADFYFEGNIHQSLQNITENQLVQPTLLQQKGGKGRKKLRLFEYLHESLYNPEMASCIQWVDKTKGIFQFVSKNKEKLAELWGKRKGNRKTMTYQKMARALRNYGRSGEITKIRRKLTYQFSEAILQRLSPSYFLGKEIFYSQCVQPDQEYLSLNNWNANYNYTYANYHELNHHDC
# Method in brief: as §1
# ELF4 = ELF4 (Homo sapiens, UniProt Q99607 1-663); conditions: protein: recombinant; tags: N-terminal GST; dsDNA, one strand shown
# Chain of ELF4 (Q99607 whole entry): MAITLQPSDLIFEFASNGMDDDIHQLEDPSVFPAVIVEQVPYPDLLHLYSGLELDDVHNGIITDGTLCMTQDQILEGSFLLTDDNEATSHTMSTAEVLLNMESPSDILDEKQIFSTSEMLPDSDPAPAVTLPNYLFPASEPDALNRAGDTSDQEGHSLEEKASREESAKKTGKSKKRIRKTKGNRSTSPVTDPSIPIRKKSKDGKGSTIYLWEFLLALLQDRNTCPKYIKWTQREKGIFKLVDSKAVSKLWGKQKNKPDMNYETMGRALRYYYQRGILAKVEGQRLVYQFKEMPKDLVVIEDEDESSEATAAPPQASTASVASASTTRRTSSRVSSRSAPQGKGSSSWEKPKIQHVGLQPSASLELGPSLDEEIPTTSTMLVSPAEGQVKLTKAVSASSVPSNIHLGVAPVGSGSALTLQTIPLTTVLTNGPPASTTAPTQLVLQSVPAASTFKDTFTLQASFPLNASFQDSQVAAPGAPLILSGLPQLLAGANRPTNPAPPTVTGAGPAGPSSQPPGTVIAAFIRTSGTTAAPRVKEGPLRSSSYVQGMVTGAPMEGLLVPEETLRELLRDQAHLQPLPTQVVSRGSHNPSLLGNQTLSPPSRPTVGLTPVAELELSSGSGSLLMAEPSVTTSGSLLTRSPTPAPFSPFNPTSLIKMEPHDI
# Method in brief: as §1
# ELK4 = target: T8, ELK4 (Homo sapiens, UniProt P28324-2 1-405); conditions: protein: recombinant; tags: N-terminal GST; dsDNA, one strand shown
# T8 sequence: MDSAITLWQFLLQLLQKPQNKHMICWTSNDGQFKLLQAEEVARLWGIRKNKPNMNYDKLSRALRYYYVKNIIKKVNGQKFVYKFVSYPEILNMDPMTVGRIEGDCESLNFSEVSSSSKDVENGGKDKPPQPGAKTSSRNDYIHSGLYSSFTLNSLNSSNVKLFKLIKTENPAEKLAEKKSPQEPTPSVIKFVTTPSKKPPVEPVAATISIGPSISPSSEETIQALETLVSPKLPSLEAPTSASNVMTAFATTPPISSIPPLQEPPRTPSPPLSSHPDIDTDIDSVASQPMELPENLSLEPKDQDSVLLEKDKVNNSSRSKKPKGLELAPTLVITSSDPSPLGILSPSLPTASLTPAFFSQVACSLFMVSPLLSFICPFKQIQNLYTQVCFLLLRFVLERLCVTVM
# Method in brief: as §1
# ELF3 = target: T9, ELF3 (Homo sapiens, UniProt P78545 1-371); conditions: protein: recombinant; tags: N-terminal GST; dsDNA, one strand shown
# T9 sequence: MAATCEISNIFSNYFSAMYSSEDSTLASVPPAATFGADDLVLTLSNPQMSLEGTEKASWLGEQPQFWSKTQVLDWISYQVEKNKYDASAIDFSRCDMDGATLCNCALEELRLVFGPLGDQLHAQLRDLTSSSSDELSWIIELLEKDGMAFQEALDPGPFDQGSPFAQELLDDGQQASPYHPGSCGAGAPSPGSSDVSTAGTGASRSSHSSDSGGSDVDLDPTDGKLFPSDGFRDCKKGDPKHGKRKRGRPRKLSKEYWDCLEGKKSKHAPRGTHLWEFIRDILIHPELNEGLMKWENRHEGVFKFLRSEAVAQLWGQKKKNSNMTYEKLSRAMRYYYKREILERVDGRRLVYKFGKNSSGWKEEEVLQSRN
# Method in brief: as §1
# CRX = CRX (Homo sapiens, UniProt O43186 1-299); conditions: protein: recombinant; tags: N-terminal GST; dsDNA, one strand shown
# Chain of CRX (O43186 whole entry): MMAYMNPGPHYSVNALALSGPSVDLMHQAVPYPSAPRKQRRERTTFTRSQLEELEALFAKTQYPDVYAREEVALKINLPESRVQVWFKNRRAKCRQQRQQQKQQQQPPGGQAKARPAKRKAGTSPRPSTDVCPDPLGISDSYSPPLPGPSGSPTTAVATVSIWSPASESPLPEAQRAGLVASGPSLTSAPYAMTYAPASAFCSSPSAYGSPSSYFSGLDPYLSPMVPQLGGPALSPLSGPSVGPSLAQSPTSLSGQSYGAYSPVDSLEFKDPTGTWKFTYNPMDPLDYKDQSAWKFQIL
# Method in brief: as §1
# ETV1 = ETV1 (Homo sapiens, UniProt P50549 1-477); conditions: protein: recombinant; tags: N-terminal GST; dsDNA, one strand shown
# Chain of ETV1 (P50549 whole entry): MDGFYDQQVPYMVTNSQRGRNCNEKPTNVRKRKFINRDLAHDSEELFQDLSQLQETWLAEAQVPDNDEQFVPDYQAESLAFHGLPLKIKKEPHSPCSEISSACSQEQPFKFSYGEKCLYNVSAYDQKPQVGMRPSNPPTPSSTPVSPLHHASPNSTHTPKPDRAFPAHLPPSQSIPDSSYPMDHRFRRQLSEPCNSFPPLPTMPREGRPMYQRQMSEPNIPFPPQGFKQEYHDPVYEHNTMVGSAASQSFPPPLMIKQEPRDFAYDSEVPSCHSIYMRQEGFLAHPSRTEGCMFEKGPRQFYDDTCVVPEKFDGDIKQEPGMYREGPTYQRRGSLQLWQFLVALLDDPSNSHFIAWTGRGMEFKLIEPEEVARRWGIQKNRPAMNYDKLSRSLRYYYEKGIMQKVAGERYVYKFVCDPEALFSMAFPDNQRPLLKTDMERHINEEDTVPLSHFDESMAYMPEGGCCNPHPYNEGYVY
# Method in brief: as §1
sequence,measurement,setting,value
TAAAGC,binding signal,FLI1,"1.03 fold enrichment (6-mer frequency, TF over GST control)"
same,binding signal,ELK1,"1.12 fold enrichment (6-mer frequency, TF over GST control)"
same,binding signal,GABPA,"1.11 fold enrichment (6-mer frequency, TF over GST control)"
same,binding signal,ELF1,"1.05 fold enrichment (6-mer frequency, TF over GST control)"
same,binding signal,EHF,"1.02 fold enrichment (6-mer frequency, TF over GST control)"
same,binding signal,SPI1,"1.05 fold enrichment (6-mer frequency, TF over GST control)"
same,binding signal,SPIB,"1.06 fold enrichment (6-mer frequency, TF over GST control)"
same,binding signal,ELK3,"1.09 fold enrichment (6-mer frequency, TF over GST control)"
same,binding signal,FEV,"1.04 fold enrichment (6-mer frequency, TF over GST control)"
same,binding signal,ETV5,"1.09 fold enrichment (6-mer frequency, TF over GST control)"
same,binding signal,HSF1,"1.33 fold enrichment (6-mer frequency, TF over GST control)"
same,binding signal,SPIC,"1.1 fold enrichment (6-mer frequency, TF over GST control)"
same,binding signal,ELF4,"1.05 fold enrichment (6-mer frequency, TF over GST control)"
same,binding signal,ELK4,"1.1 fold enrichment (6-mer frequency, TF over GST control)"
same,binding signal,ELF3,"1.06 fold enrichment (6-mer frequency, TF over GST control)"
same,binding signal,CRX,"1.87 fold enrichment (6-mer frequency, TF over GST control)"
same,binding signal,ETV1,"1.08 fold enrichment (6-mer frequency, TF over GST control)"
